The text below walks through data of PubChem BioAssay (NCI).

This is part of a sample that, as a whole, favours compounds with a hit. Of some 83,000 tested, about 20% had one in any assay.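 Activity criterion: percent growth below 10, measured after cells in 96-well plates were exposed to a single compound concentration for 48 hours.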 Unmarked numbers belong to inactive results. Calls of active or inactive are those of the source.

The first assay relates to A498 renal. The assay is described as follows: NCI-60 one-dose screen, 48 h (100 = growth as untreated, 0 = no growth, -100 = all killed). To be noted: 10 µM unless noted.
For the molecule `O=C(O)CSCC(=O)Nc1cc(C(F)(F)F)ccc1Cl`, the growth is 139%.

For the molecule `N=C(N)c1nn(C2OC(CO)C(O)C2O)c2nc[nH]c(=O)c12` (stereo unspecified), the growth is 15.4%.

For the molecule `CC(C)C(=O)OCCOc1ccc(C(C)(C)C)cc1`, the growth is 94.2%.

With `OCCNc1ccccc1`, the growth is 99.1%.

Take `C/C(=N\Nc1ccc([N+](=O)[O-])cc1[N+](=O)[O-])c1ccc(Br)cc1`: the growth is 102%.

Take `O=C(Oc1ccccc1Cl)c1ccc(Cl)cc1Cl`: the growth was 94.2%.

As for `C=C(C)COc1ccc(C(C)(C)C)cc1`, the growth is 105%.

Consider `CCC(C)c1c(N)n(S(=O)(=O)c2ccc(C)cc2)oc1=O` (stereo unspecified), for which the growth is 113%.

For `Nc1ccn(C2CC(N)C(CO)O2)c(=O)n1` (stereo unspecified), the growth was 100%.

On to `CN(CCCN(C)CCC1CCCCC1)CCC1CCCCC1`, for which the growth is 84.7%.

In the case of `O=S(Cc1ccccc1)/C(=C/NC(=S)Nc1cc(Cl)ccc1Cl)c1ccccc1` (stereo unspecified), the growth was 101%.

For `Cc1c(Cl)cccc1N=C=S`, the growth is 117%.

Take `CCCC1OC(c2ccco2)OCC1CC` (stereo unspecified): the growth was 94.6%.

On to `CN1CCCN(C(c2ccccc2)c2ccc(Br)cc2)CC1` (stereo unspecified), for which the growth was 74.2%.

Take `O=C(Nc1cccc(Cl)c1)c1ccc(Cl)cc1Cl`: the growth was 87.8%.

Take `CC(=O)Oc1c(Cl)cccc1-c1ccccc1`: the growth was 96.9%.

With `C/C=C/C1OCC(CC)C(CCC)O1` (stereo unspecified), the growth is 91.7%.

Consider `COc1cccc(C(=O)O)c1OC`, for which the growth was 97.4%.

In the case of `CC(C)C1CCC(C)C(O)C1` (stereo unspecified), the growth is 92%.

`COc1cc(CC#N)c([N+](=O)[O-])cc1OC`: the growth was 107%.

For the molecule `CCCNS(=O)(=O)c1ccc(Cl)cc1`, the growth was 98.9%.

In the case of `CCOC(=O)/C(C)=C\c1ccc(OC)c(OC)c1`, the growth is 95.7%.

As to `O=C(NCc1ccccc1)c1cccc([N+](=O)[O-])c1`, the growth was 82.3%.

Take `OCCc1ccc(Cl)cc1`: the growth was 106%.

In the case of `C/C(=N\O)c1ccccn1`, the growth was 108%.

Turning to `CC1(C)OC(=O)CC1=O`, the growth is 88.9%.

As to `O=C1C=Cc2ccccc2/C1=C/c1[nH]c(=O)[nH]c1O`, the growth is 32.7%.

For the molecule `Nc1ncnc2c1ncn2C1OC(CO)C2OC21` (stereo unspecified), the growth was 85.4%.

Turning to `C=CCS(C)(=O)=O`, the growth is 105%.

Take `Cc1ccc(C2CCCCC2)cc1Br`: the growth was 88.6%.

As to `Cc1ccc2[nH]c3ccccc3c2c1`, the growth is 82.5%.

Consider `Cc1ccc(/C=N/NC(N)=S)s1`, for which the growth is 95.2%.

Turning to `O=S(=O)(O)c1cccnc1`, the growth was 101%.

For the molecule `O=C(O)c1ccccc1Cc1ccc2c(c1)CCCC2`, the growth was 107%.

For `Nc1cc(F)ccc1[N+](=O)[O-]`, the growth is 102%.

With `CCOc1ccc(C(=O)O)cc1`, the growth is 84.7%.

For `CCCCOC(=O)c1ccccc1O`, the growth was 129%.

In another assay the test system is CCRF-CEM leukemia. The assay is described as above. To be noted: 10 µM unless noted.
Regarding `O=C(O)CSCC(=O)Nc1cc(C(F)(F)F)ccc1Cl`, the growth was 101%.

Consider `CC(C)C(=O)OCCOc1ccc(C(C)(C)C)cc1`, for which the growth is 98.6%.

Consider `OCCNc1ccccc1`, for which the growth is 105%.

Consider `C/C(=N\Nc1ccc([N+](=O)[O-])cc1[N+](=O)[O-])c1ccc(Br)cc1`, for which the growth is 96.5%.

Consider `O=C(Oc1ccccc1Cl)c1ccc(Cl)cc1Cl`, for which the growth was 99.9%.

Consider `C=C(C)COc1ccc(C(C)(C)C)cc1`, for which the growth is 103%.

With `CN(CCCN(C)CCC1CCCCC1)CCC1CCCCC1`, the growth is 20.9%.

For the molecule `O=S(Cc1ccccc1)/C(=C/NC(=S)Nc1cc(Cl)ccc1Cl)c1ccccc1` (stereo unspecified), the growth was 99.6%.

Take `Cc1c(Cl)cccc1N=C=S`: the growth is 94.6%.

For `CCCC1OC(c2ccco2)OCC1CC` (stereo unspecified), the growth is 93%.

On to `CN1CCCN(C(c2ccccc2)c2ccc(Br)cc2)CC1` (stereo unspecified), for which the growth is 96.6%.

For the molecule `OCCOc1ccc(-c2cc(-c3ccccn3)nc(-c3ccccn3)c2)cc1`, the growth was 3.02% (active).

Regarding `O=C(Nc1cccc(Cl)c1)c1ccc(Cl)cc1Cl`, the growth was 89.6%.

As for `C/C=C/C1OCC(CC)C(CCC)O1` (stereo unspecified), the growth was 85.4%.

`COc1cccc(C(=O)O)c1OC`: the growth was 107%.

Consider `CC(C)C1CCC(C)C(O)C1` (stereo unspecified), for which the growth was 96.1%.

On to `COc1cc(CC#N)c([N+](=O)[O-])cc1OC`, for which the growth is 103%.

In the case of `CCCNS(=O)(=O)c1ccc(Cl)cc1`, the growth was 100%.

As to `CCOC(=O)/C(C)=C\c1ccc(OC)c(OC)c1`, the growth is 88.8%.

Regarding `O=C(NCc1ccccc1)c1cccc([N+](=O)[O-])c1`, the growth is 90.9%.

For `OCCc1ccc(Cl)cc1`, the growth is 96.9%.

For the molecule `C/C(=N\O)c1ccccn1`, the growth is 96.5%.

As to `CC1(C)OC(=O)CC1=O`, the growth is 89.3%.

With `O=C1C=Cc2ccccc2/C1=C/c1[nH]c(=O)[nH]c1O`, the growth is 24.3%.

As to `Nc1ncnc2c1ncn2C1OC(CO)C2OC21` (stereo unspecified), the growth is 105%.

In the case of `C=CCS(C)(=O)=O`, the growth is 110%.

Consider `Cc1ccc(C2CCCCC2)cc1Br`, for which the growth is 103%.

Turning to `Cc1ccc2[nH]c3ccccc3c2c1`, the growth is 92.8%.

Regarding `Cc1ccc(/C=N/NC(N)=S)s1`, the growth is 100%.

`O=S(=O)(O)c1cccnc1`: the growth was -41.7% (active).

Take `O=C(O)c1ccccc1Cc1ccc2c(c1)CCCC2`: the growth is 106%.

Regarding `Nc1cc(F)ccc1[N+](=O)[O-]`, the growth is 110%.

`CCOc1ccc(C(=O)O)cc1`: the growth is 105%.

For the molecule `CCCCOC(=O)c1ccccc1O`, the growth was -71.6% (active).
